Only some compounds are listed: those with a hit (about 3.1% of all), similar ones and a draw of the others.
Tau fluor counter = counter-screen for tau fibril formation inhibitors | AID 1463 | 0.93% of 280,000 active | Potency, µM (doses to about 57.7 µM), for the others: at the highest dose activity change, negative = decrease | tau K18 P301L Alexa594 fluorescence, heparin fibrillization; also: nearly all actives have a fitted effect of over 55% in size
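Human tau K18 P301L (15 uM unlabeled, 0.24 uM Alexa 594-labeled) in 100 mM sodium acetate pH 7 with 20 uM heparin, 6 hr at 37 C. ThT 30 uM added, 1 hr ambient; Alexa 594 FP and total fluorescence read at 555/632 nm.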
TexasRed fluor = Texas Red fluorescence interference in TRb-SRC2 counter-screen | TRb/SRC2 Texas Red total fluorescence interference | Potency, µM (doses to about 106 µM), inactives show top-dose fluorescence change, negative = quenching | 0.29% of 280,000 active | AID 1479; active = well fitted curve in either direction with a large enough effect; inconclusive = small, poorly fitted or top-dose-only effect
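Flags fluorescent or light-absorbing compounds by total fluorescence, S + 2P, at 555 nm excitation and 632 nm emission. Mixture: 20 nM Texas Red SRC2 peptide, 0.6 uM human TRb LBD, 1 uM T3, 5% DMSO; compound exposure 5 h at ambient temperature.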
TRb SRC2 PPI = inhibitors of human thyroid hormone receptor beta-SRC2 interaction | P10828 | TRbeta-SRC2 peptide binding, fluorescence polarization; receptor liganded with 1 µM T3 | Potency, µM (top dose mostly 106 µM), for inactives: at the highest dose activity change, negative = inhibition, actives largely listed as inhibitors | 0.065% of 280,000 active;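 also: plate controls were bound peptide for no effect and peptide without receptor for full effect; nearly all actives have a fitted effect of over 50% in size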
Target sequence (P10828 whole entry, looked up): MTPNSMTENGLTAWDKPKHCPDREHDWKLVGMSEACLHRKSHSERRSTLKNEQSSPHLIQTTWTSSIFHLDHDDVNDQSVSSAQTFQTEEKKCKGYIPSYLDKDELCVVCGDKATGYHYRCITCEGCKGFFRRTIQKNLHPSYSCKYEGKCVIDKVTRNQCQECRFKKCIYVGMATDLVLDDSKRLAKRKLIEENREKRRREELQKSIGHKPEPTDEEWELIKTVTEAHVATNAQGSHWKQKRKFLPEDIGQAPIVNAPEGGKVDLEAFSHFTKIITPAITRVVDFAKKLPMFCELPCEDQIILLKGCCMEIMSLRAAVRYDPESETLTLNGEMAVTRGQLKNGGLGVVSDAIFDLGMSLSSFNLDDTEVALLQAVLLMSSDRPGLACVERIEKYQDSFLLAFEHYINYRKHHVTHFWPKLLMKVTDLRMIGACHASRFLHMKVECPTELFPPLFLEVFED
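Human TRb ligand-binding domain (0.6 uM) is mixed with 20 nM Texas Red SRC2 peptide and 1 uM T3; after compound addition and 5 hr at ambient temperature, polarization is measured and normalized to unbound and bound controls.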
Tau FP inhib = inhibitors of human tau fibril formation. P10636. K18 P301L tau heparin fibrillization, Alexa594 FP, 6 h. Potency, µM (titrated, usually from 57.7 µM), without a hit: top-dose activity, negative = inhibition, hits mostly inhibitors. 0.39% of 280,000 active; also: nearly all actives have a fitted effect of over 55% in size
Target sequence (P10636 561-689 P618L limits assumed): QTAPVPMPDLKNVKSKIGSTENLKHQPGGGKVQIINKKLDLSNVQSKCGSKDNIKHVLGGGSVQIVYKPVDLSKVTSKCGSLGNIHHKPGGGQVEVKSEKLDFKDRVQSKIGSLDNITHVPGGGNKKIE
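Read-out: fluorescence polarization of Alexa 594-labeled tau (0.24 uM), 555 nm excitation, 632 nm emission. Mixtures held 15 uM unlabeled K18 P301L, compound and 20 uM heparin, pH 7 acetate buffer, incubated 6 hr at 37 C.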
Tau ThT inhib = blocks human tau fibril formation measured by thioflavin T; 2.1% of 270,000 active; recombinant tau K18 P301L (four-repeat tau fragment), heparin-induced fibrillization, ThT fluorescence; Potency, µM (highest dose often 57.4 µM), without a hit: at the highest dose activity, negative = inhibition, usual class: inhibitors; also: nearly all actives have a fitted effect of over 55% in size
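Aggregation was driven by heparin (20 uM final) acting on recombinant tau […] bearing P301L in 100 mM sodium acetate pH 7; fibrils were detected with Thioflavin T.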
Starred values were filed as active, the others as inactive; [ ] = another dose, or the depositor's remark. Unless noted, calls follow the shape of the dose curve; as a rule, active = well fitted curve in the direction sought with a large enough effect; inconclusive = small, poorly fitted or top-dose-only effect, or another doubt; inactive = no such curve, though single readings can be large; an effect the other way counts as inactive or inconclusive. Unless noted, % is scaled to controls: 0 for no effect and ±100 for the full control effect; potency is read from the fitted curve at half-maximal effect.

Screening O=C(CCn1c(=O)c2cccn2c2cccnc21)Nc1ccccc1C(F)(F)F returned Tau fluor counter 3.2%, TexasRed fluor -2.2%, TRb SRC2 PPI -2.5%, Tau FP inhib -1.5% and Tau ThT inhib 5.2%.
`Cc1ccc(-c2noc(-c3ccc(N4CCCC4)c([N+](=O)[O-])c3)n2)cc1` gave Tau fluor counter 3.1%, TexasRed fluor -1.2%, TRb SRC2 PPI -2.4%, Tau FP inhib -2.1% and Tau ThT inhib 2.2%.
For O=S(=O)(O)CCS the results were Tau fluor counter -14.1%, TexasRed fluor -2.8%, TRb SRC2 PPI 9.5%, Tau FP inhib inconclusive and Tau ThT inhib 22.4µM*.
For COC(=O)c1ccc(C2Nc3cccc4cccc(c34)N2)cc1 the results were Tau fluor counter 14.1µM*[quencher], TexasRed fluor -6.1%, TRb SRC2 PPI -1.8%, Tau FP inhib inconclusive and Tau ThT inhib 14.1µM*.
`CC[n+]1ccc(/C=C2\Sc3ccccc3N2CCCS(=O)(=O)[O-])c2ccccc21` gave Tau fluor counter -7.0%, TexasRed fluor -1.4%, TRb SRC2 PPI -3.6%, Tau FP inhib 0.1% and Tau ThT inhib inconclusive.
COc1ccc(NC(=O)/C(Cl)=C(/Cl)S(=O)(=O)Cc2ccccc2)cn1 was read as Tau fluor counter -23.8%, TexasRed fluor 0.8%, TRb SRC2 PPI -1.7%, Tau FP inhib inconclusive and Tau ThT inhib 7.08µM*.
For CCOc1ccc2nc(/N=C/c3c(C)[nH]n(-c4ccccc4)c3=O)sc2c1 the results were Tau fluor counter inconclusive, TexasRed fluor -2.8%, TRb SRC2 PPI 1.6%, Tau FP inhib inconclusive and Tau ThT inhib 14.1µM*.
`COc1ccc(C2=C(Nc3ccc(C)cc3)c3ccccc3C2=O)cc1` gave Tau fluor counter -23.2%, TexasRed fluor 1.6%, TRb SRC2 PPI -9.1%, Tau FP inhib 5.3% and Tau ThT inhib -13.0%.
`CCCCCCCCCCCCCCCC[N+](C)(C)CC` gave TexasRed fluor 0.7% and TRb SRC2 PPI 9.1%.
Screening COc1ccccc1C(=O)Nc1c(C(=O)N(C)c2ccccc2)sc2nc(C)cc(C)c12 returned Tau fluor counter -5.5%, TexasRed fluor 5.3%, TRb SRC2 PPI -4.7%, Tau FP inhib -0.9% and Tau ThT inhib -10.3%.
N#C/C(=N\Nc1ccc(S(=O)(=O)N2CCc3ccccc32)cc1)C(N)=S was read as Tau fluor counter inconclusive, TexasRed fluor -0.9%, TRb SRC2 PPI 0.7%, Tau FP inhib 15.6% and Tau ThT inhib 14.1µM*.
`Cc1ccc(NC(=O)Cn2c(-c3nonc3N)nc3ccccc32)cc1Cl` gave Tau fluor counter 0.7%, TexasRed fluor -0.6%, TRb SRC2 PPI -1.8%, Tau FP inhib -13.8% and Tau ThT inhib 14.4%.
O=C1C(c2[nH]c3ccc(S(=O)(=O)O)cc3c2O)=Nc2ccc(S(=O)(=O)O)cc21 was read as Tau fluor counter -22.2%, TexasRed fluor inconclusive, TRb SRC2 PPI -11.0%, Tau FP inhib inconclusive and Tau ThT inhib 8.91µM*.
CCCc1ccc(Oc2c(-c3ccc(O)c(C)c3O)n[nH]c2C)cc1 was read as Tau fluor counter 12.6µM*[quencher], TexasRed fluor 1.2%, TRb SRC2 PPI 4.8%, Tau FP inhib inconclusive and Tau ThT inhib 28.2µM*.
For CCS(=O)(=O)c1ncc(Cl)c(C(=O)N2CCN(c3cccc(Cl)c3)CC2)n1 the results were Tau fluor counter -2.6%, TexasRed fluor -11.7%, TRb SRC2 PPI 4.2%, Tau FP inhib -20.1% and Tau ThT inhib inconclusive.
`CC[C@H](C)[C@H](NC(=O)[C@@H]1CCCN1C(=O)[C@H](Cc1cnc[nH]1)NC(=O)[C@@H](NC(=O)[C@H](Cc1ccc(O)cc1)NC(=O)[C@@H](NC(=O)[C@H](CCCN=C(N)N)NC(=O)CNC)C(C)C)[C@@H](C)CC)C(=O)O` gave TexasRed fluor 2.2% and TRb SRC2 PPI 2.3%.
`CC(=O)c1ccc(C(=O)Nc2ccc(N3CCOCC3)cc2)cc1` gave Tau fluor counter -22.2%, TexasRed fluor -11.6%, TRb SRC2 PPI -6.5%, Tau FP inhib -15.5% and Tau ThT inhib 2.24µM*.
Screening O=C(NNc1c2ccccc2nc2ccccc12)c1ccc(O)cc1 returned Tau fluor counter inconclusive, TexasRed fluor 0.2%, TRb SRC2 PPI -5.8%, Tau FP inhib 1.6% and Tau ThT inhib inconclusive.
For CCOC(=O)N/N=C1/C[C@@H](O)[C@@H](O)[C@@H]2[C@@H]3C(=O)N([C@@H](C)c4ccccc4)C(=O)[C@H]3CC[C@@H]12 the results were Tau fluor counter -2.0%[11.6 µM], TexasRed fluor -20.3%[11.2 µM], TRb SRC2 PPI 3.4%[11.2 µM], Tau FP inhib -1.5%[11.6 µM] and Tau ThT inhib -3.1%[11.5 µM].
Screening Cc1ccc(Nc2ccc(N3CCN(C(=O)c4ccc([N+](=O)[O-])cc4Cl)CC3)nn2)cc1 returned Tau fluor counter inconclusive, TexasRed fluor -3.9%, TRb SRC2 PPI -3.1%, Tau FP inhib 4.8% and Tau ThT inhib inconclusive.
For NNS(=O)(=O)c1ccc(Oc2ccc(S(=O)(=O)NN)cc2)cc1 the results were TexasRed fluor 5.0%[201 µM] and TRb SRC2 PPI 7.8%[201 µM].
`C=C1c2cccc(O)c2C(O)=C2C(=O)[C@]3(O)C(O)=C(C(N)=O)C(=O)C(N(C)C)C3C(O)C12` (stereo not given in full) gave Tau fluor counter -19.6%, TexasRed fluor 39.8µM*[quencher], TRb SRC2 PPI 11.4%, Tau FP inhib -4.9% and Tau ThT inhib inconclusive.
For COc1ccccc1Nc1c([N+](=O)[O-])cc(C)cc1[N+](=O)[O-] the results were Tau fluor counter -27.4%, TexasRed fluor -1.2%, TRb SRC2 PPI -1.3%, Tau FP inhib 1.3% and Tau ThT inhib -19.9%.
`CCOc1ccc(NC(=O)N2CC=C(c3c[nH]c4ccccc34)CC2)cc1` gave Tau fluor counter 15.8µM*[quencher], TexasRed fluor -0.8%, TRb SRC2 PPI 1.2%, Tau FP inhib -7.9% and Tau ThT inhib 4.47µM*.
O=C(/C=C/c1ccc2c(c1)OCCCO2)c1ccc2ccccc2c1O was read as Tau fluor counter inconclusive, TexasRed fluor -1.9%, TRb SRC2 PPI 3.7%, Tau FP inhib -0.4% and Tau ThT inhib 3.16µM*.
O=C(Cl)c1ccc(C(=O)Cl)cc1 was read as TexasRed fluor -3.9%[201 µM] and TRb SRC2 PPI 4.6%[201 µM].
Screening CCC1CN(C(=O)N2CCC(C(=O)NCCCc3ccccc3)CC2)c2cc(C)ccc2O1 (stereo not given) returned Tau fluor counter -19.2%, TexasRed fluor -20.4%, TRb SRC2 PPI 6.8%, Tau FP inhib inconclusive and Tau ThT inhib -6.5%.
Screening CCOC(=O)N1CCN(C(=O)c2c(N)no[n+]2[O-])CC1 returned Tau fluor counter -11.0%, TexasRed fluor -1.9%, TRb SRC2 PPI -6.9%, Tau FP inhib inconclusive and Tau ThT inhib 25.1µM*.
`COc1cccc(Nc2nc(-c3cccs3)nc3ccccc23)c1` gave Tau fluor counter inconclusive, TexasRed fluor -0.8%[53 µM], TRb SRC2 PPI -7.4%[53 µM], Tau FP inhib 25.1µM* and Tau ThT inhib 9.6%.
